This excerpt belongs to a sample that is enriched for hits.
IL-1B inflam inh = inhibitors of inflammasome signaling (IL-1 beta secretion). THP-1 LPS/ATP IL-1B secretion, AlphaLISA, 16 h; hits give low values. activity change, % at 57.5 µM. actives 4.7% (n = 360,000); in the data active = activity change below about -50%; inconclusive = mostly about -30% to -49%
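THP-1 cells pretreated 1 hr with compounds (up to 57.5 uM final), then stimulated with LPS (250 ng/mL final) plus ATP (1.25 mM final); secreted IL-1B measured by AlphaLISA after 16 hr, decreased signal indicating inhibition.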
DT40 TDP1 CPT = DT40-hTDP1 cell growth loss with CPT; actives 12% (n = 420,000); chicken DT40 Tdp1-/-;hTDP1 cells + 20 nM CPT, ATP luminescence, 48 h; AID 686979; Potency, µM (series often up to 46.2 µM), for the others: at the top dose activity change, negative = growth inhibition, hits mostly inhibitors; also: potency is read from the fitted curve at half-maximal effect; nearly all actives have a fitted effect of over 55% in size
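Cell growth measured by CellTiter-Glo luminescence after a minimum 48 h, 37 C compound exposure with 20 nM CPT in Tdp1-knockout DT40 cells stably expressing hTDP1, seeded 400/well; qHTS titration format.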
HT1080NT lethal = kills 2HG-producing HT-1080-NT fibrosarcoma cells | HT-1080-NT fibrosarcoma viability, CellTiter-Glo ATP luminescence, 48 h | Potency, µM (titrated, usually from 46.1 µM), without a hit: at the top dose activity, negative = less viability, actives largely listed as cytotoxic | actives 1.6% (n = 360,000) | AID 686970;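 also: NT is the 2HG producing partner of a matched IDH1 knockdown line; potency is read from the fitted curve at half-maximal effect; 0% = DMSO-treated cells and -100% = media-only wells without cells; nearly all actives have a fitted effect of over 55% in size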
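750 cells/well, RPMI + 5% FBS; 2 h settle, compound pin-transfer, 48 h at 37 degrees C. CellTiter-Glo 10 min RT, luminescence. Normalized to DMSO and media-only wells.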
TDP1 cell noCPT = qHTS for Inhibitors of human tyrosyl-DNA phosphodiesterase 1 (TDP1): qHTS in cells in absence of CPT; DT40 Tdp1-/- hTDP1 cells, no CPT, ATP luminescence, 48 h; Potency, µM (titrated, usually from 46.2 µM), for inactives: at the highest dose activity change, negative = growth inhibition, usual class: inhibitors; actives 15% (n = 420,000); also: potency is read from the fitted curve at half-maximal effect; nearly all actives have a fitted effect of over 55% in size
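Camptothecin absent (DMSO only). Human TDP1-complemented DT40 knockout cells, 400 cells/well, 37 °C for minimum 48 hr; ATP measured via CellTiter-Glo, 30 min dark incubation, luminescence.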
12-LOX inh = blocks human arachidonate 12S-lipoxygenase; actives 1.1% (n = 580,000); Potency, µM (titrated, usually from 108 µM), without a hit: top-dose activity change, negative = inhibition, most hits filed as inhibitors; P18054; purified 12hLO, xylenol orange hydroperoxide absorbance; AID 1671190; also: potency is read from the fitted curve at half-maximal effect
Target sequence (P18054 whole entry, looked up): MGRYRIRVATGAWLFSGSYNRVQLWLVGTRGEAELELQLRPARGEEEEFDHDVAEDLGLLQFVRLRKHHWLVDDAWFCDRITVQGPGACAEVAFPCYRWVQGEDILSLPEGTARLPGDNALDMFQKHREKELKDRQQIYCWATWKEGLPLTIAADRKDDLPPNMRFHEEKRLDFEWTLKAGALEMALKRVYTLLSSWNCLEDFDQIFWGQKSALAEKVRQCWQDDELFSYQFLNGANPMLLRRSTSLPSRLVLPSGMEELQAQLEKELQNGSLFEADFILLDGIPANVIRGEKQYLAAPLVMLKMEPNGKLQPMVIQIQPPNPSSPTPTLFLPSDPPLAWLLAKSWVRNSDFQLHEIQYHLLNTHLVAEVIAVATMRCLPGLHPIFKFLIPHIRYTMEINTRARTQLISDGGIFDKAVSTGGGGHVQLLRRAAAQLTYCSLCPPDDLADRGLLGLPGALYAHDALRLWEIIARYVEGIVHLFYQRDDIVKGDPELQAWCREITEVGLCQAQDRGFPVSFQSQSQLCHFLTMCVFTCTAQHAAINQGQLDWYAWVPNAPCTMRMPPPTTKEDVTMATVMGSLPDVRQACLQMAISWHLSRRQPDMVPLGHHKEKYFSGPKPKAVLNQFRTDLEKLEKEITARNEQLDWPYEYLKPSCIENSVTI
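Purified human 12hLO at 150 nM in 25 mM Hepes, 0.01% Triton X-100, pH 7.0, preincubated 15 min at room temperature with compound. Reaction started with 40 uM arachidonic acid, 30 min at room temperature. Hydroperoxide measured by Fe-xylenol orange, 573/405 nm absorbance ratio.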
HT1080 IDH1KD tx = kills HT-1080 cells with IDH1 knockdown | HT-1080 IDH1 knockdown viability, ATP luminescence, 48 h | Potency, µM (doses to about 46.1 µM), inactives show at the highest dose activity, negative = toxicity, hits mostly cytotoxic | actives 2% (n = 360,000) | AID 686971;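 also: potency is read from the fitted curve at half-maximal effect; 0% = DMSO wells and -100% = cell-free medium wells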
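Luminescent ATP read-out (CellTiter-Glo, 10 min at room temperature) after 48 h compound exposure at 37 °C gave viability of IDH1-knockdown HT-1080 cells. Activity was normalised to DMSO and cell-free wells, then fitted as concentration-response curves.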
* marks the source's active call; other numbers are inactive results; [ ] = remark or other dose. Unless noted, calls follow the shape of the dose curve; as a rule, active = well fitted curve in the direction sought with a large enough effect; inconclusive = small, poorly fitted or top-dose-only effect, or another doubt; inactive = no such curve, though single readings can be large; an effect the other way counts as inactive or inconclusive. Unless noted, % is scaled to controls: 0 for no effect and ±100 for the full control effect.

For CN(c1ccccc1)c1nc(C#N)nc(N2CCOCC2)n1 the results were DT40 TDP1 CPT 13µM* and TDP1 cell noCPT 10µM*.
Screening COc1ccc(-c2cc(C(=O)NC3CCN(C(C)C)CC3)c3ccccc3n2)cc1OC returned 12-LOX inh -29%.
For CCOC(=O)c1ccc(NC(=O)Cn2nnc(-c3ccccc3F)n2)cc1 the results were IL-1B inflam inh 9, DT40 TDP1 CPT inconclusive, HT1080NT lethal 5%, TDP1 cell noCPT inconclusive, 12-LOX inh 21% and HT1080 IDH1KD tx 1%.
CC(C)Oc1ccc(F)cc1-c1cc(C(=O)NCc2cc(C(F)(F)F)cc(C(F)(F)F)c2)[nH]n1 was read as IL-1B inflam inh inconclusive, DT40 TDP1 CPT 18µM*, HT1080NT lethal inconclusive, TDP1 cell noCPT 21µM*, 12-LOX inh -16% and HT1080 IDH1KD tx inconclusive.
Screening CN1CCC2(C1)CN(CC1CC1)c1ccc(C(=O)NC3COC3)cc12 (stereo not drawn) returned 12-LOX inh 6%[176 µM].
Screening CCCOc1cccc(C(=O)Nc2cc(-c3nc4ccccc4[nH]3)ccc2C)c1 returned DT40 TDP1 CPT 16µM*, TDP1 cell noCPT 16µM* and 12-LOX inh -5%.
`C=C(C)Cn1c(SCCO)nc2c1c(=O)[nH]c(=O)n2C` gave 12-LOX inh -1%.
For CCOc1ccccc1CNC(=O)CC1CCOCC1 the results were 12-LOX inh 46%.
Cc1cccc(NC(=O)c2ccc3c(c2)CCN3S(=O)(=O)c2ccccc2)c1C was read as DT40 TDP1 CPT -28%, TDP1 cell noCPT -28% and 12-LOX inh 8%.
For Cc1ccc2c(c1)c(C)cc[n+]2Cc1ccccc1 the results were IL-1B inflam inh 19, DT40 TDP1 CPT 2.6µM*, HT1080NT lethal 1%, TDP1 cell noCPT 2.9µM*, 12-LOX inh -6% and HT1080 IDH1KD tx inconclusive.
For COc1cccc(C2CC(=O)NC3=C2C(=O)CC(C)(C)C3)c1 (stereo not drawn) the results were 12-LOX inh -21%.
Screening CCOc1ccc(NC(=O)CC2C(=O)OCCN2CC)cc1 (stereo not drawn) returned DT40 TDP1 CPT 8.2µM*, TDP1 cell noCPT inconclusive and 12-LOX inh -16%.
O=C(C1CCCC1)N1CCC(CC2CC(c3ccc(Cl)cc3)=NO2)(C(=O)NCC2CCCCC2)CC1 (stereo not drawn) was read as IL-1B inflam inh -29, DT40 TDP1 CPT -23%, HT1080NT lethal 3%, TDP1 cell noCPT -21%, 12-LOX inh 7% and HT1080 IDH1KD tx -6%.
`O=C(NCc1cccs1)C1Cc2c(-c3ccc(Cl)cc3)ccnc2O1` (stereo not drawn) gave IL-1B inflam inh 51, DT40 TDP1 CPT 1.5µM*, HT1080NT lethal inconclusive, TDP1 cell noCPT 1.8µM*, 12-LOX inh -24% and HT1080 IDH1KD tx 2.1µM*.
Screening COc1cc(-c2nc(-c3ccccc3)c(-c3cccs3)[nH]2)cc(OC)c1O returned IL-1B inflam inh inconclusive, DT40 TDP1 CPT inconclusive, HT1080NT lethal -2%, TDP1 cell noCPT inconclusive, 12-LOX inh inconclusive and HT1080 IDH1KD tx -2%.
For NC(=O)c1nsc(C(=O)N(Cc2ccco2)C(C(=O)NCc2ccccc2)c2ccc(O)cc2)c1N (stereo not drawn) the results were IL-1B inflam inh -4, DT40 TDP1 CPT inconclusive, HT1080NT lethal -21%, TDP1 cell noCPT 12µM*, 12-LOX inh inconclusive and HT1080 IDH1KD tx -28%.
CN1CCN(c2ccc(S(=O)(=O)N3CCCCC3)cc2NC(=O)Cc2ccc(Cl)cc2)CC1 was read as IL-1B inflam inh 15, DT40 TDP1 CPT inconclusive, HT1080NT lethal -6%, TDP1 cell noCPT 23µM*, 12-LOX inh inconclusive and HT1080 IDH1KD tx 6%.
`CCCCNC(=O)C1(C)CCN1C(=O)c1ccc(F)c(C)c1` (stereo not drawn) gave IL-1B inflam inh -3, DT40 TDP1 CPT -28%, HT1080NT lethal 24%, TDP1 cell noCPT inconclusive, 12-LOX inh 8% and HT1080 IDH1KD tx 14%.
`COC(=O)c1ccc(C(=O)OC)c(NC(=O)COC(=O)C2CCC(C(C)(C)C)CC2)c1` (stereo not drawn) gave IL-1B inflam inh 30, DT40 TDP1 CPT 23µM*, HT1080NT lethal -1%, TDP1 cell noCPT inconclusive, 12-LOX inh -16% and HT1080 IDH1KD tx -11%.
CCOC(=O)C1=C(c2ccccc2)c2ccccc2N(S(=O)(=O)C(F)(F)F)C1C(=O)OCC (stereo not drawn) was read as IL-1B inflam inh -4, DT40 TDP1 CPT inconclusive, HT1080NT lethal 4%, TDP1 cell noCPT inconclusive, 12-LOX inh -20% and HT1080 IDH1KD tx 2%.
For O=C(COC(=O)c1ccc(O)cc1O)NC12CC3CC(CC(C3)C1)C2 the results were IL-1B inflam inh 5, DT40 TDP1 CPT inconclusive, HT1080NT lethal 0%, TDP1 cell noCPT inconclusive, 12-LOX inh inconclusive and HT1080 IDH1KD tx -2%.
COc1cccc(N2CCN(C(=O)Cn3ncc4c3-c3ccccc3OC4)CC2)c1 was read as DT40 TDP1 CPT -24%, TDP1 cell noCPT 23µM* and 12-LOX inh -1%.
`CCCc1nc(SCC(=O)N2CCC(C)CC2)c2c(=O)n(C)c(=O)n(C)c2n1` gave IL-1B inflam inh inconclusive, DT40 TDP1 CPT 16µM*, HT1080NT lethal 13%, TDP1 cell noCPT 12µM*, 12-LOX inh 5% and HT1080 IDH1KD tx 10%.
Screening CCc1cccc(Nc2c3c(nc4ncnn24)CCC3)c1 returned IL-1B inflam inh 86, DT40 TDP1 CPT inconclusive, HT1080NT lethal 11%, TDP1 cell noCPT 21µM*, 12-LOX inh 3% and HT1080 IDH1KD tx -1%.
Screening CCN(C(=O)c1cc2c(=O)[nH]c3ccc(C)cc3c2s1)c1ccc(OC)cc1 returned IL-1B inflam inh -10, DT40 TDP1 CPT 29µM*, HT1080NT lethal -3%, TDP1 cell noCPT 9.2µM*, 12-LOX inh 0% and HT1080 IDH1KD tx -1%.
Screening CN(CCCNc1ccccc1)c1nc(-c2ccncc2)nc2ccccc12 returned 12-LOX inh -3%.
